For 92 molecules, activation results are on record in PubChem BioAssay AID1509 (The Scripps Research Institute Molecular Screening Center, 2009).

Out of some 220,000 compounds screened, about 770 (0.35%) were called active. This is one part of a sample in which actives are shown more often than they occur. Values without a mark were called inactive. No stated cut-off is given here; in the data, active means activation above about 11%; inactive means the rest. Where a SMILES comes first, the peptide text is derived from it. [ ]: non-standard residue; d: D form. ξ: configuration not given here. ξM = CSCCC(N)C(=O)O

For the test, the target named is Sphingosine 1-phosphate receptor 4 (Homo sapiens) (UniProt O95977). Kind of test: S1P4 receptor agonists, primary screen, cell-based (AID 1509).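 Further: 0% = DMSO vehicle and 100% = reference agonist.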 The conditions noted are these: S1P4-expressing cell line, agonist reporter assay; at 4.98 µM; stronger effect = higher value.
Sequence of Sphingosine 1-phosphate receptor 4 (Homo sapiens) (O95977 whole entry, looked up): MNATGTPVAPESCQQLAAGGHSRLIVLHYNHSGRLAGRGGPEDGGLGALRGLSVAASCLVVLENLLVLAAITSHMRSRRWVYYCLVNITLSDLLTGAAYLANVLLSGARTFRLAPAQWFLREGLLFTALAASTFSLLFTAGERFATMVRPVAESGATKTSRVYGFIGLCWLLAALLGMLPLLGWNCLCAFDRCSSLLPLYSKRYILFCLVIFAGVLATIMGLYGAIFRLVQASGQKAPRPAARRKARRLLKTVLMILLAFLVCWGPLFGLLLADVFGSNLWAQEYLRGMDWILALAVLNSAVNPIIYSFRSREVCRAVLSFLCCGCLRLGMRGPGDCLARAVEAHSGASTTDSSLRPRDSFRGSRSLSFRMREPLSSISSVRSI
In the case of `CC(C)(C)C(=O)NCCCNc1ccc([N+](=O)[O-])cc1`, the activation is 0.65%. The result for `O=C(O)CCn1cc(/C=C/C(=O)c2ccc(Cl)cc2)c(-c2cccc(Br)c2)n1` reads 0.7%. The result for `Cc1cc(C)cc(NC(=O)Cn2cnc3c(nnn3Cc3ccc(F)cc3)c2=O)c1` reads -0.07%; that for `COc1ccc(S(=O)(=O)NC(C)C)cc1C(=O)NC1CCCCC1`, 1.54%; that for `O=C(CCn1c(SCC(=O)c2ccccc2)nc2ccccc2c1=O)NCc1ccc(F)cc1`, 0.31%. Turning to `COc1ccc(CCn2c(NN=C3CCCC3)nc3c2c(=O)[nH]c(=O)n3C)cc1`, the activation was -1.13%. In the case of `Cc1ccsc1/C=N/n1c(=S)[nH]nc(C)c1=O` it was 3.22%; in that of `O=C(CSc1nnc(Nc2ccccc2)s1)Nc1cccnc1Cl`, 62.7% (active).

As to `CN(Cc1ccccc1)C(=O)COC(=O)c1ccccc1Nc1ccccc1`, the activation was -0.61%. In the case of `CCn1c(N)c(Br)c(=O)[nH]c1=O` it was 0.16%; in that of `COc1ccc(C2=NN(c3ccccc3)C(c3cccs3)C2)cc1` (configuration not stated), 1.42%; in that of `N#C/C=C(/c1ccc(F)cc1)N1CCOCC1`, -1.05%. As for `CCCCCc1nnc(NC(=O)c2ccc(=O)n(C)n2)s1`, the activation is 0.34%. `CNC(=O)c1[nH]cnc1C(=O)N[C@@H](CC(C)C)C(=O)OCc1ccccc1`: the activation was 30.9% (active). The result for `COc1ccc(/C=C2\N=C3CCCN3C2=O)cc1` reads 0.59%; that for `CC(=O)c1c(N2CCN(c3ccc(F)cc3)CC2)nc(=S)n(-c2ccccc2)c1C`, 0.51%. The result for `O=C(NC1CCCCC1)C1CCCN(S(=O)(=O)c2ccc(Br)s2)C1` (configuration not stated) reads 1.69%; that for `Cc1c(NC(=O)Nc2ccccc2)cccc1[N+](=O)[O-]`, 1.03%.

With `C=CCn1c(SCn2nnc3ccccc3c2=O)nnc1-c1ccc(Cl)cc1`, the activation was 19% (active). Consider `O=C(CSc1nncn1-c1cccnc1)N1CCOCC1`, for which the activation is 44.7% (active). In the case of `NC(=O)c1ccccc1N=Cc1ccc2ccccc2c1` it was 0.55%. In the case of `COc1ccccc1CNC(=O)CNC(=O)c1cn(-c2ccccc2OC)c(=O)c2ccccc12` it was 16.9% (active); in that of `COC(=O)C1=C(C)N(C)C(=O)NC1c1ccc([N+](=O)[O-])o1` (configuration not stated), 0.41%. In the case of `COc1ccc(C(C(=O)NC(C)(C)C)N(C(=O)Cn2nnc3ccccc32)c2ccc(C(C)=O)cc2)cc1O` (configuration not stated) it was 0.1%. For the molecule `COc1ccc(CCNC(=O)C(Sc2ccccn2)c2ccccc2)cc1OC` (configuration not stated), the activation was -2.85%.

Take `CSc1nc2nc3c(c(=O)n2[nH]1)CCC3`: the activation was -0.27%. As to `Cc1ccc(Cn2ccc(NC(=O)c3cc(C(C)C)on3)n2)cc1`, the activation was -0.1%. The result for `O=C(OCc1ccc([N+](=O)[O-])cc1)c1ccccn1` reads -1.16%; that for `CCOC(=O)N1CCN(c2c(NCCN3CCN(c4ccccc4F)CC3)c(=O)c2=O)CC1`, 1.24%; that for `COc1ccc(-n2c(C)cc(C(=O)CN3C(=O)NC4(CCc5ccccc54)C3=O)c2C)cc1` (configuration not stated), 16.1% (active). The result for `Cc1ccc(S(=O)(=O)NC(=O)Nc2nc(-c3ccc(F)c(F)c3)cs2)cc1` reads 1.19%. In the case of `CN(C)c1nc(-c2cccnc2)nc(-c2ccc(Cl)cc2)c1C#N`, the activation was 0.37%. The result for `Brc1ccc(-c2n(-c3ccccn3)c3ccccc3[n+]2-c2ccccn2)cc1` reads -0.47%. The result for `O=C1C(Cc2ccc(O)cc2)NC(=S)N1Cc1ccccc1` (configuration not stated) reads 0.05%; that for `CCC(=O)/C(=C(/O)c1ccccc1)c1nc2ccccc2[nH]1`, 12.3% (active). In the case of `Cc1cc(C)c(C#N)c(SCc2ccccc2C(=O)O)n1` it was 0.52%; in that of `Cc1ccccc1OCCC(=O)OCC(=O)NC(C)c1ccccc1` (configuration not stated), -1.6%; in that of `O=C(O)/C=C/C(=O)NNc1ccc([N+](=O)[O-])cc1`, -0.64%. As to `Cc1ccc(/C=N/NC(=O)Cn2ccc(C(F)(F)F)n2)o1`, the activation is 1.08%. As to `O=C(Nc1nnc(SCc2c(Cl)cccc2Cl)s1)c1cccc([N+](=O)[O-])c1`, the activation is 1.12%. On to `N/C(=N\OC(=O)c1ccc([N+](=O)[O-])cc1)c1ccccn1`, for which the activation was -0.02%. The result for `CN(C)S(=O)(=O)c1cc(NC(=O)CN2C(=O)NC3(CCCc4ccccc43)C2=O)ccc1Cl` (configuration not stated) reads 0.63%.

As to `CC1CCCN(CC(O)COc2ccc3c(c2)OCO3)C1` (configuration not stated), the activation is 0.61%. Regarding `CC(=O)N1CCC(N(C(=O)Nc2ccc(Cl)cc2)C(C)C)CC1`, the activation was -0.35%.

Turning to `COc1ccc(S(=O)(=O)N2CCN(C(=O)c3cc(C)oc3C)CC2)cc1`, the activation was 0.82%.

Turning to `CCN(CC)CCNC(=O)c1sc2ncn(CC(=O)Nc3ccc(C)c(Cl)c3)c(=O)c2c1C`, the activation was -1.34%.

In the case of `CC(Oc1ccc(Br)cc1Br)C(=O)NC1CCCC1` (configuration not stated), the activation was 14.4% (active). The result for `CCn1nnnc1SCC(=O)c1ccc(C)cc1C` reads -0.47%; that for `COc1ccc(-c2ccc(CCC(=O)O)n2NC(=O)c2ccc(C(C)(C)C)cc2)cc1`, -0.13%. With `CC(=O)Nc1ccc(S(=O)(=O)N2CCN(c3ccc([N+](=O)[O-])c(NCCN4CCOCC4)c3)CC2)cc1`, the activation was 0.49%. In the case of `CCOc1ccc(-c2nnc(-c3ccco3)o2)cc1` it was 13.2% (active); in that of `CC(=O)Nc1ccc(Nc2c3ccccc3nc3ccccc23)cc1`, 4.18%; in that of `O=c1cc(N2CCCCC2)c(-c2ccccc2)nn1Cc1cccc(F)c1`, 0.58%. The result for `COc1cccc2c1CCC(NC(C)=O)C2=O` (configuration not stated) reads 1.12%; that for `Cc1cc(C(=O)COC(=O)C2CC2)c(C)n1-c1ccc(F)cc1`, 1.5%. With `CCN(CC)S(=O)(=O)c1cccc(-c2n[nH]c(=S)n2/N=C/c2ccc(C(=O)OC)cc2)c1`, the activation is 0.89%. As for `NC(=O)c1ccc(-c2csnn2)cc1`, the activation was -0.31%.

As to `Cc1ccc(NC(=O)Nc2ccccc2)c(Br)c1`, the activation was 19.4% (active). On to `O=C(O)/C=C/c1ccc(S(=O)(=O)N2CCCCCC2)cc1`, for which the activation is 1.37%. In the case of `Cc1cc(CNC(=O)c2cccc([N+](=O)[O-])c2)c2ccccc2n1` it was 1.06%; in that of `COC(=O)[C@@H]1CC[C@H](C)[C@@H](c2ccc(C)cc2)N1C(=O)c1ccc(/C=N/O[C@H](C)c2cn([C@@H]3COC[C@H]3O)nn2)cc1`, 44.7% (active). With `CC1CN(C(=O)c2ccccc2NS(=O)(=O)c2cccc([N+](=O)[O-])c2)CC(C)O1` (configuration not stated), the activation was 1.5%. The result for `Cc1cc(C)cc(NC(=O)CSc2ccccc2)c1` reads -1.04%; that for `CC1=CC=CC2=N/C(=N\S(=O)(=O)c3ccc(F)cc3F)c3ccccc3CN12`, 1.89%; that for `Cc1ccccc1N1CCN(Cc2nc(Cc3ccccc3F)no2)CC1`, 0.64%. The result for `O=C(Nc1ccc(NC(=O)c2ccco2)c(Cl)c1)c1cccc([N+](=O)[O-])c1` reads 1.27%; that for `COc1ccc(C2CC(c3cccs3)=NN2c2ccccc2)cc1` (configuration not stated), 11.6% (active). The result for `CCc1ccc(-n2c(=S)sc3c(=O)n(-c4ccccc4OC)c(=S)[nH]c32)cc1` reads 1.93%; that for `CC(=O)OC(C(=O)NC1CCCCC1)c1ccccc1` (configuration not stated), 0.59%. As to `O=C(CSc1nnc(Cc2ccccc2)n1-c1ccccc1)N1CCOCC1`, the activation is -2.13%. `O=[N+]([O-])c1ccc2[nH]c3c(c2c1)CCCC3O` (configuration not stated): the activation is 0.79%. The result for `CC(C)c1ccc(NC(=S)NC2CC3C=CC2C3)cc1` (configuration not stated) reads -1.16%. The result for `Cc1ccc(-n2c(C)cc(C(=O)CN3C(=O)C(=O)N(C4CCCC4)C3=O)c2C)cc1` reads 0.78%. The result for `CCCCCNC(=O)c1cccnc1SCC(=O)Nc1ccccc1OC` reads 19.3% (active); that for `COc1ccc(NC(=O)C(=O)NCC(=O)Nc2cccc(C(F)(F)F)c2)cc1`, 0.93%.

Regarding `COCCN(CCOC)S(=O)(=O)c1ccc(/C(O)=C(\C#N)c2nc3ccccc3[nH]2)cc1`, the activation is 0.35%. The result for `CCc1ccc(/C=N/NC(=O)c2ccc(OC3CCCC3)cc2)s1` reads 0.66%; that for `COC(=O)CNC(=O)C(CCSC)NC(C)=O` (configuration not stated) (Ac-[ξM]-Gly-OMe), 29.1% (active); that for `COc1cc(/C=C/C(=O)OCC(=O)Nc2cccc(Oc3ccccc3)c2)ccc1O`, 0.15%. In the case of `O=C(c1cc(-c2cccs2)on1)N1CCCCC1` it was 0.14%. Consider `C/C(CCC(=O)OC[C@H]1O[C@H](C#Cc2ccccc2)C=C[C@@H]1Oc1ccc(C)cc1)=N\OC[C@@H](O)[C@H]1O[C@@H]2OC(C)(C)O[C@@H]2[C@H]1O`, for which the activation is 0.09%. As for `CCCCOc1ccc(-c2nnc(-c3ccco3)o2)cc1`, the activation is 0.55%. As for `O=C(COC(=O)C1CCN(S(=O)(=O)c2ccc3c(c2)OCCO3)CC1)Nc1ccccc1OC(F)F`, the activation is 2.37%. Consider `COCCn1c(SCc2nnc(-c3ccc(OC)c(OC)c3)o2)nc2sc3c(c2c1=O)CCC3`, for which the activation was 1.63%. As to `COc1ccccc1CNC(=O)c1cc(=O)c2ccccc2o1`, the activation is 0.7%. The result for `O=S(=O)(NCCc1ccncc1)c1ccccc1` reads -2.17%; that for `CCOc1ccc(/C(O)=C2\C(=O)C(=O)N(c3ccc(OC)cc3)C2c2ccccc2[N+](=O)[O-])cc1` (configuration not stated), 0.81%. As for `O=C(COC(=O)c1cc([N+](=O)[O-])ccc1NCc1ccccc1)NC1CCCCC1`, the activation was 15.3% (active).

For `Cc1cc(C)nc(N(C#N)CC(=O)Nc2ccccc2)n1`, the activation is 14.7% (active). In the case of `CC(C)(C)c1ccc(/C=C2\Oc3c(ccc(O)c3CN3CCN(CCO)CC3)C2=O)cc1` it was 0.44%; in that of `CCOc1ncccc1C(=O)N(CC)CC(=O)Nc1ccc(NC(C)=O)cc1`, 0.47%; in that of `O=C(CSc1nnc(C2CC2)n1Cc1ccccc1)Nc1cccnc1Cl`, 0.19%.
